# Test results as given in PubChem BioAssay.
# Values joined by “and” are separate entries in the source; they are usually repeats but may differ in a detail not shown here. Equal entries are not always repeated. Active and inactive are the calls of the source.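 The calls were made as follows, unless noted: active = thallium flux through the channel raised or lowered by more than 3 SD from vehicle-only wells, actives on both sides; inactive = the rest.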
# Key:
# [1] = target: NAD(+) hydrolase SARM1 (Homo sapiens) (UniProt Q6SZW1); assay: blocking NAD cleavage by SARM1 SAM-TIR – cell lysate, NAD-Glo luminescence (AID 1508614;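 active = compound whose remaining NAD level is above about 45 nM, limit read from the data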;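 also: higher remaining NAD means stronger inhibition of SARM1 NADase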); conditions: SAM-TIR HEK293T lysate NADase, at 1 µM, stronger effect = higher value
# NAD(+) hydrolase SARM1 (Homo sapiens), sequence (Q6SZW1 whole entry, looked up, the tested form may be a part): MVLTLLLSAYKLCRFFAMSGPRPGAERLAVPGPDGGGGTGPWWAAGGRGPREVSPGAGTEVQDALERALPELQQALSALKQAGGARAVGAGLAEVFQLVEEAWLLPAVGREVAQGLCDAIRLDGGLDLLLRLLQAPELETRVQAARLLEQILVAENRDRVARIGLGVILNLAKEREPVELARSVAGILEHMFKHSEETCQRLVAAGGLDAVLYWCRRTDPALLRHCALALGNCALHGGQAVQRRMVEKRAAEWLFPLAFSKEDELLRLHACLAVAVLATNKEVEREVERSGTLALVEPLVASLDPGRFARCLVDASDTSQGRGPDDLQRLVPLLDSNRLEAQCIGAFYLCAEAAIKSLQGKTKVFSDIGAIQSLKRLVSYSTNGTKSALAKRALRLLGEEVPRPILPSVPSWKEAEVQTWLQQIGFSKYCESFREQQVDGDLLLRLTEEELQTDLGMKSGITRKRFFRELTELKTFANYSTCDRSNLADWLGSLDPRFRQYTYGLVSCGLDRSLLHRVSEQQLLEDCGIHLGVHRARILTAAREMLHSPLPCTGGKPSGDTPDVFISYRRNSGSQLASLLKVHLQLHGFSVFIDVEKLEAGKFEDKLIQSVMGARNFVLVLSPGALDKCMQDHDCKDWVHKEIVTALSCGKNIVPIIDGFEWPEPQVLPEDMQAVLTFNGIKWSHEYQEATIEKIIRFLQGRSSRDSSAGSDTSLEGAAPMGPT
# [2] = target: Mitogen-activated protein kinase 7 (Homo sapiens) (UniProt Q13164); assay: Gal4-ERK5 driven luciferase induction – cell-based, HTS, primary screen (AID 1508626;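 active = luciferase signal above three times the same-plate solvent-only control wells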;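 also: luciferase driven by Gal4-ERK5 fusion binding five Gal4 sites before minimal TATA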); conditions: HeLa Gal4-ERK5 transactivation, 18 h, at 5 µM, stronger effect = higher value
# Mitogen-activated protein kinase 7 (Homo sapiens), sequence (Q13164 whole entry, looked up, the tested form may be a part): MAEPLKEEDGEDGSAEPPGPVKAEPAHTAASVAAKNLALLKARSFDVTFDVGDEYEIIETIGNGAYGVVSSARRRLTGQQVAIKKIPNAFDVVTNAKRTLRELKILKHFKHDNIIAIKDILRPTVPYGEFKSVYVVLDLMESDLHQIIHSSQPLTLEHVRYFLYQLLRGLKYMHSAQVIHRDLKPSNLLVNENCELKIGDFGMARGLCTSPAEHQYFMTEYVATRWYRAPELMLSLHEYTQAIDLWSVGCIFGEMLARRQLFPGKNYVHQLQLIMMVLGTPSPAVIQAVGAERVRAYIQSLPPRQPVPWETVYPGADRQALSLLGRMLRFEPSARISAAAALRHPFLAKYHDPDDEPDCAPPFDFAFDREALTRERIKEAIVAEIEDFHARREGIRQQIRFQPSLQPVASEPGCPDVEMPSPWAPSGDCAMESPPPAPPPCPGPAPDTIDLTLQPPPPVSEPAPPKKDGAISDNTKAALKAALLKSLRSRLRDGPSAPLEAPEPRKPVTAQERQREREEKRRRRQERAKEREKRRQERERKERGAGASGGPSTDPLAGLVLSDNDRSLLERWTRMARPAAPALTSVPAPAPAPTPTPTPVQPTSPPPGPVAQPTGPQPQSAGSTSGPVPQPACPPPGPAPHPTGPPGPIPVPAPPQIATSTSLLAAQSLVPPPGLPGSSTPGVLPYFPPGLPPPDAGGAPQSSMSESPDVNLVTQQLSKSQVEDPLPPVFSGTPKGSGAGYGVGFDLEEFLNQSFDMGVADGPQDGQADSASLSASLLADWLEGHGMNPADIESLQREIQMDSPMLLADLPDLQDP
# [3] = galactose survival enhancers in mitochondrial complex I cybrids – cell-based, galactose medium, ATP luminescence, primary screen (AID 1645843;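 active = z-score of at least 1.8 in each of two replicates, scored against plate mean and spread of sample wells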;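 also: positive z means more ATP and so rescue of galactose-driven cybrid death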); conditions: complex I mutant cybrid cells, 72 h, stronger effect = higher value
# F380Y = assay: BK channel mutant inhibitors and activators – cell-based, U2OS BacMam, thallium flux, beta subunits, selectivity assay, profiling panel (AID 1259406); conditions: U2OS BacMam BK variants, at 30 µM;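 also: initial slope of Thallos dye fluorescence rise after thallium is added; log ratio against the mean of 0.3% DMSO vehicle wells on the same plate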
# F380Y/beta1 = assay: as above; conditions: U2OS BacMam BK variants, at 30 µM
# [4] = growth inhibition, single agent or in combination, cell-based, chromothripsis tumors, cisplatin or BGB combos (AID 1671449; in the data active = inhibition above about 80%;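 also: cells exposed for 96 hours; 0% = vehicle DMSO and 100% = killing by high DMSO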); conditions: LFS_MB_P medulloblastoma cells
# [5] = growth inhibition, single agent and combos, cell-based, chromothripsis tumors, cisplatin or BGB combos (AID 1671450; in the data active = inhibition above about 80%;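 also: cells exposed to compound for four days; 0% = vehicle DMSO and 100% = cell killing by high DMSO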); conditions: HDN33 neuroblastoma cells, stronger effect = higher value
# [6] = growth inhibition, single agents and combos, ICB984, cell-based, cisplatin or BGB combos, synergistic combos for chromothripsis tumors (AID 1671451; call rule not given here;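 also: cells exposed for 96 hours before readout; 0% = vehicle DMSO and 100% = killing by high DMSO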); conditions: ICB984 medulloblastoma cells, drug combinations, stronger effect = higher value
# [7] = growth inhibition, single agents and combos, LFS_MB_1R, cell-based, cisplatin or BGB combos, synergistic combos for chromothripsis tumors (AID 1671452; in the data active = inhibition above about 80%;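 also: cells exposed for 96 hours before readout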); conditions: LFS_MB_1R medulloblastoma cells, stronger effect = higher value
# [8] = growth inhibition, single agents and combos, HTB85, cell-based, BGB or cisplatin IC20 combos, synergistic combos for chromothripsis tumors (AID 1671453; in the data active = inhibition above about 80%;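 also: cells exposed for 96 hours before readout; 0% = vehicle DMSO and 100% = high DMSO killing control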); conditions: HTB85 osteosarcoma cells, drug combinations, stronger effect = higher value
# [9] = growth inhibition, single agents and combos, CRL2098, cell-based, BGB or cisplatin IC20 combos, synergistic combos for chromothripsis tumors (AID 1671454; in the data active = inhibition above about 80%;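 also: cells exposed for 96 h before readout; 0% = vehicle DMSO and 100% = killing by high DMSO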); conditions: CRL2098 osteosarcoma cells, drug combinations, stronger effect = higher value
# [10] = growth inhibition, single agents and combos, HD-MB03, cell-based, BGB or cisplatin IC20 combos, synergistic combos for chromothripsis tumors (AID 1671455; in the data active = inhibition above about 83%;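 also: 0% = vehicle DMSO and 100% = high DMSO as cytotoxic control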); conditions: HD-MB03 medulloblastoma cells, stronger effect = higher value
# [11] = growth inhibition, single agents and combos, UWB1.289, cell-based, BGB or cisplatin combos, synergistic combos for chromothripsis tumors (AID 1671456; in the data active = inhibition above about 80%;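 also: cells exposed to compound for four days; 0% = vehicle DMSO and 100% = killing by high DMSO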); conditions: UWB1.289 ovarian carcinoma cells, stronger effect = higher value
# [12] = growth inhibition, single agents and combos, LFS_MB_2R, cell-based, cisplatin combos, synergistic combos for chromothripsis tumors (AID 1671457; in the data active = inhibition above about 80%;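 also: cells exposed to compound for four days before readout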); conditions: LFS_MB_2R medulloblastoma cells, stronger effect = higher value
# [13] = growth inhibition, MDA-MB-436, cell-based, BGB or cisplatin combos, synergistic combos for chromothripsis tumors (AID 1671458; call rule not given here;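 also: cells exposed for 96 hours; 0% = vehicle DMSO and 100% = killing by high DMSO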); conditions: MDA-MB-436 breast carcinoma growth inhibition, drug combinations, stronger effect = higher value
# [14] = UWB1.289_BRCA1 ovarian cancer growth, cell-based, BGB or cisplatin combinations (AID 1671459; in the data active = inhibition above about 80%); conditions: UWB1.289 BRCA1 ovarian carcinoma, drug combinations, stronger effect = higher value
# [15] = drug combination toxicity in non-malignant astrocytes – cell-based, BGB or cisplatin IC20 combos, cytotoxicity control for chromothriptic childhood tumor combination screen (AID 1671460; in the data active = inhibition above about 80%;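 also: cells exposed to compounds for 96 hours before viability readout; 0% = vehicle and 100% = killing control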); conditions: Human astrocytes, viability inhibition, drug combinations, at 0.5 µM, stronger effect = higher value
# [16] = BT084 cell growth, single and combined drugs, ICGC_MB145, cisplatin and BGB IC40 combos (AID 1671461; in the data active = inhibition above about 80%;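 also: cells exposed to drugs for 96 hours; 0% = vehicle DMSO and 100% = high DMSO full killing control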); conditions: BT084 medulloblastoma cells, drug combinations, stronger effect = higher value
# [17] = RCMB18 cell growth, single agent and combined, cisplatin and BGB IC40 combos (AID 1671462; in the data active = inhibition above about 80%;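 also: cells exposed to compound for four days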); conditions: RCMB18 medulloblastoma cells, stronger effect = higher value
# [18] = CRL1545 cell growth, single agent and combined, cisplatin and BGB IC20 combos (AID 1671464; in the data active = inhibition above about 80%;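 also: cells exposed to compound for 96 hours before readout; 0% = vehicle DMSO and 100% = high DMSO killing control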); conditions: CRL1545 osteosarcoma cells, stronger effect = higher value
# [19] = measured here: combination with BGB IC40, at 0.05 µM
# [20] = measured here: with BGB IC20 combination, at 0.5 µM
# [21] = measured here: with cisplatin IC20 combination, at 0.5 µM
# [22] = measured here: combination with cisplatin, at 0.5 µM
# [23] = measured here: combination with cisplatin, at 5 µM
smiles,measurement,setting,value
OCCOCCN1CCN(C2=Nc3ccccc3Sc3ccccc32)CC1,remaining NAD,[1],10 nM (inactive)
same,luciferase signal,[2],48 AU (inactive)
same,z-score,[3],-0.095 (inactive) and 0.115 (inactive)
same,log fold change Tl+ flux,F380Y,0.134 (active)
same,log fold change Tl+ flux,F380Y/beta1,0.105 (active)
Cc1nc2n(c(=O)c1CCN1CCC(c3noc4cc(F)ccc34)CC1)CCCC2,remaining NAD,[1],10 nM (inactive)
same,z-score,[3],-1.22 (inactive) and -0.71 (inactive)
same,log fold change Tl+ flux,F380Y,0.0311 (inactive)
same,log fold change Tl+ flux,F380Y/beta1,-0.00468 (inactive)
CN(C)CC/C=C1/c2ccccc2COc2ccc(CC(=O)O)cc21,z-score,[3],0.505 (inactive)
same,log fold change Tl+ flux,F380Y,0.0275 (inactive)
same,log fold change Tl+ flux,F380Y/beta1,0.0119 (inactive)
OCc1cccnc1,remaining NAD,[1],10 nM (inactive)
same,z-score,[3],0.275 (inactive)
same,log fold change Tl+ flux,F380Y,-0.0134 (inactive)
same,log fold change Tl+ flux,F380Y/beta1,-0.0115 (inactive)
O=C1Nc2ccc(Cl)cc2[C@@](C#CC2CC2)(C(F)(F)F)O1,z-score,[3],-1.77 (inactive) and -2 (inactive)
same,log fold change Tl+ flux,F380Y,0.0449 (inactive)
same,log fold change Tl+ flux,F380Y/beta1,0.167 (active)
CC(=O)Nc1ccc(CC(=O)O)cc1,remaining NAD,[1],10 nM (inactive)
same,z-score,[3],0.87 (inactive)
same,log fold change Tl+ flux,F380Y,-0.0209 (inactive)
same,log fold change Tl+ flux,F380Y/beta1,-0.00468 (inactive)
Nc1nc(F)nc2c1ncn2[C@@H]1O[C@H](CO)[C@@H](O)[C@@H]1O,z-score,[3],0.045 (inactive) and -0.22 (inactive)
same,log fold change Tl+ flux,F380Y,0.0242 (inactive)
same,log fold change Tl+ flux,F380Y/beta1,-0.00658 (inactive)
Cc1c(O)cccc1C(=O)N[C@@H](CSc1ccccc1)[C@H](O)CN1C[C@H]2CCCC[C@H]2C[C@H]1C(=O)NC(C)(C)C,z-score,[3],-1.03 (inactive) and -1.48 (inactive)
same,log fold change Tl+ flux,F380Y,0.0722 (inactive)
same,log fold change Tl+ flux,F380Y/beta1,0.0513 (inactive)
Nc1nc2c(ncn2COC(CO)CO)c(=O)[nH]1,remaining NAD,[1],10 nM (inactive)
same,inhibition,"[4]; at 0.5 µM, stronger effect = higher value",-14.4% (inactive)
same,inhibition,"[4]; measured here: combination with BGB IC20, at 0.005 µM",-4.12%
same,inhibition,"[4]; measured here: combination with BGB IC40, at 0.005 µM",-22.8%
same,inhibition,[4]; [19],1.72%
same,inhibition,"[4]; measured here: combination with cisplatin, at 0.5 µM, stronger effect = higher value",-35.5%
same,inhibition,"[4]; measured here: combination with cisplatin, at 5 µM, stronger effect = higher value",126%
same,inhibition,"[5]; BGB combo, at 5 µM",30.5%
same,inhibition,[5]; at 0.5 µM,-5.69% (inactive)
same,inhibition,"[5]; cisplatin combo, at 5 µM",55%
same,inhibition,[5]; [20],-10.7%
same,inhibition,[5]; [21],0.325%
same,inhibition,"[5]; single agent, at 5 µM",66%
same,inhibition,"[6]; BGB IC20 combo, at 0.005 µM",-34.3%
same,inhibition,"[6]; BGB IC40 combo, at 0.005 µM",-7.26%
same,inhibition,"[6]; BGB IC40 combo, at 0.05 µM",96.7%
same,inhibition,[6]; at 0.5 µM,-23.8% (inactive)
same,inhibition,"[6]; cisplatin combo, at 0.05 µM",96.7%
same,inhibition,"[6]; cisplatin combo, at 0.5 µM",-39.7%
same,inhibition,"[6]; cisplatin combo, at 5 µM",-4.59%
same,inhibition,"[6]; measured here: 5 uM single agent, at 5 µM",-6.09%
same,inhibition,[7]; at 0.5 µM,26.9% (inactive)
same,inhibition,[7]; [19],-58.1%
same,inhibition,[7]; [22],61.8%
same,inhibition,[7]; [23],106%
same,inhibition,[8]; at 0.5 µM,-13.4% (inactive)
same,inhibition,"[8]; measured here: with BGB IC20, at 0.5 µM",-37.4%
same,inhibition,"[8]; measured here: with BGB IC20, at 5 µM",32.5%
same,inhibition,"[8]; measured here: with cisplatin IC20, at 0.5 µM",-11.6%
same,inhibition,"[8]; measured here: with cisplatin IC20, at 5 µM",68.7%
same,inhibition,"[8]; single agent, at 5 µM",71%
same,inhibition,[9]; at 0.5 µM,2.15% (inactive)
same,inhibition,"[9]; measured here: combination with BGB at IC20, at 0.5 µM",2.66%
same,inhibition,"[9]; measured here: combination with cisplatin at IC20, at 0.5 µM",0.146%
same,inhibition,[10]; at 0.5 µM,-7.18% (inactive)
same,inhibition,"[10]; measured here: combo with BGB at IC20, at 0.5 µM",-5.76%
same,inhibition,"[10]; measured here: combo with cisplatin at IC20, at 0.5 µM",-11.1%
same,inhibition,[11]; at 0.5 µM,8.41% (inactive)
same,inhibition,"[11]; measured here: inhibition with BGB combination, at 0.05 µM",-10.6%
same,inhibition,"[11]; measured here: inhibition with cisplatin combination, at 0.05 µM",1.36%
same,inhibition,[12]; at 0.5 µM,1.52% (inactive)
same,inhibition,[12]; [22],8.4%
same,inhibition,[12]; [23],102%
same,inhibition,[13]; at 0.5 µM,-1.05% (inactive)
same,inhibition,"[13]; measured here: BGB combination, at 0.5 µM",1.08%
same,inhibition,"[13]; measured here: BGB combination, at 5 µM",38.9%
same,inhibition,"[13]; measured here: cisplatin combination, at 0.5 µM",-7.9%
same,inhibition,"[13]; measured here: cisplatin combination, at 5 µM",51.5%
same,inhibition,"[14]; BGB combination, concentration series, at 5 µM",35.4%
same,inhibition,[14]; at 0.5 µM,7.28% (inactive)
same,inhibition,"[14]; cisplatin combination, concentration series, at 5 µM",66%
same,inhibition,[15],19.3% (inactive)
same,inhibition,[15]; measured here: combo with BGB IC20,14.4%
same,inhibition,[15]; measured here: combo with cisplatin IC20,21.1%
same,inhibition,[16]; at 0.5 µM,25.1% (inactive)
same,inhibition,"[16]; cisplatin combination, at 0.5 µM",43%
same,inhibition,"[16]; cisplatin combination, at 5 µM",103%
same,inhibition,"[16]; measured here: BGB IC40 combination 0.05 uM, at 0.05 µM",16.9%
same,inhibition,"[16]; single agent, at 5 µM",107%
same,inhibition,[17]; at 0.5 µM,15.7% (inactive)
same,inhibition,"[17]; cisplatin combo, at 5 µM",102%
same,inhibition,"[17]; measured here: BGB IC40 combination, at 0.05 µM",12.8%
same,inhibition,[17]; [22],27.1%
same,inhibition,"[17]; single agent, at 5 µM",88.8%
same,inhibition,[18]; at 0.5 µM,44.7% (inactive)
same,inhibition,[18]; [20],29.8%
same,inhibition,[18]; [21],52.1%
same,inhibition,"[18]; single agent, at 0.05 µM",3.9%
same,inhibition,"[18]; single agent, at 5 µM",93.9%
same,log fold change Tl+ flux,F380Y,-0.00258 (inactive)
same,log fold change Tl+ flux,F380Y/beta1,0.0388 (inactive)
CN1CCN(c2c(F)cc3c(=O)c(C(=O)O)cn4c3c2SCC4)CC1,remaining NAD,[1],10 nM (inactive)
same,z-score,[3],-0.175 (inactive) and 0.05 (inactive)
same,log fold change Tl+ flux,F380Y,0.0311 (inactive)
same,log fold change Tl+ flux,F380Y/beta1,0.0284 (inactive)
COC1=C(OC)C(=O)C(CCCCCCCCCCO)=C(C)C1=O,remaining NAD,[1],10 nM (inactive)
same,z-score,[3],-1.85 (inactive) and -2.1 (inactive)
same,log fold change Tl+ flux,F380Y,-0.163 (active)
same,log fold change Tl+ flux,F380Y/beta1,0.138 (active)
Cn1c(NCCN(CCO)CCCc2ccc([N+](=O)[O-])cc2)cc(=O)n(C)c1=O,z-score,[3],0.115 (inactive) and 0.85 (inactive)
same,log fold change Tl+ flux,F380Y,-0.0604 (inactive)
same,log fold change Tl+ flux,F380Y/beta1,-0.0554 (inactive)
COc1cc(C)nc(-n2nc(C)cc2OC)n1,z-score,[3],0.61 (inactive)
same,log fold change Tl+ flux,F380Y,-0.0134 (inactive)
same,log fold change Tl+ flux,F380Y/beta1,-0.00765 (inactive)
NCC1CCC(C(=O)Oc2ccc(CCC(=O)O)cc2)CC1 (stereo not given),z-score,[3],0.62 (inactive)
same,log fold change Tl+ flux,F380Y,-0.0268 (inactive)
same,log fold change Tl+ flux,F380Y/beta1,-0.0246 (inactive)
CC(Cc1ccccc1)(NC(=O)CN)c1ccccc1 (stereo not given),z-score,[3],0.32 (inactive) and -0.22 (inactive)
same,log fold change Tl+ flux,F380Y,0.0343 (inactive)
same,log fold change Tl+ flux,F380Y/beta1,0.0342 (inactive)
